From PubChem BioAssay (NCATS)
Results filed as inconclusive are left out. A call without a number means that no potency is given here. The source made the active and inactive calls. Calls come from the whole dose curve; as a rule, active = well fitted inhibition curve with a large enough effect; inconclusive = small, poorly fitted or top-dose-only effect; inactive = flat fitted curve, though single readings scatter.

target: Calcium and integrin-binding protein 1 (Homo sapiens) (UniProt Q99828); assay: Primary qHTS for Identification of Calcium Integrin Binding Protein 1 (CIB1) Competitor (AID 1508620); conditions: CIB1-GST / FITC-alphaIIb peptide fluorescence polarization; series mostly up to 114 µM;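 note: GST tagged CIB1 binding a fluorescein labelled alphaIIb integrin peptide tracer; top concentration of the series differs between compounds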
Sequence (Q99828 whole entry, looked up): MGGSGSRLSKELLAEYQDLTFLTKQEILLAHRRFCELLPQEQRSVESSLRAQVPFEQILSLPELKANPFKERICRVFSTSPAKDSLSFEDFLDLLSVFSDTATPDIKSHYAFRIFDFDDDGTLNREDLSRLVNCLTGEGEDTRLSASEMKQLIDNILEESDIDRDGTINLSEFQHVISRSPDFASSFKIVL
Method in brief: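 Fluorescence polarization competition: CIB1-GST (1 uM final) preincubated with compound 15 min at room temperature, then FITC-labeled alphaIIb peptide (100 nM final) added for another 15 min. Polarization read at Ex 480/Em 540.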

SMILES	Potency
O=C(c1ccc(F)cc1)N1CCCC(c2nc(-c3ccc(F)cc3)no2)C1 (centres undefined)	inactive
C/C=C/[C@@H]1C=C[C@@H]2C[C@H](C)CC[C@H]2[C@]1(C)/C(O)=C1/C(=O)[C@@H](CO)N(C)C1=O	inactive
CCC(C)C(=O)OC12C(OC(C)=O)C(C)C3(O)C(C=C(CO)CC4(O)C(=O)C(C)=CC43)C1C2(C)C (centres undefined)	inactive
Cc1cccc(-c2[nH]ncc2-c2ccc(F)c(-c3cnn(CCO)c3)c2)n1	inactive
CC(C)S(=O)(=O)NC[C@@H]1CC(c2ccc(N3CCCC3)c(F)c2)=NO1	inactive
C=C1CC[C@@H]2[C@](C)(CO)[C@H](O)CC[C@@]2(C)[C@@H]1CC(O)C1=CCOC1=O (some centres undefined)	inactive
C=CCc1ccc(OC(C)Cc2ccc(OC)c(OC)c2)c(OC)c1 (centres undefined)	inactive
C[C@@H](NC(=O)[C@H](O)c1cc(F)cc(F)c1)C(=O)N[C@@H]1C(=O)N(C)c2ccccc2-c2ccccc21	inactive
CC[C@H](C)/C=C(C)/C=C/C1=CC2=CC(=O)[C@]3(C)OC(=O)[C@@H](C(C)=O)[C@@H]3C2=CO1	inactive
CC1=C2C[C@@]3(C)C(CCC[C@@H]3C)C(O)C2OC1=O (some centres undefined)	inactive
C=CC(C)(O)CC[C@@H]1[C@@]2(C)CCCC(C)(C)C2CC[C@@]1(C)O (some centres undefined)	inactive
COC(=O)c1ccnc(-c2cc(C(=O)Nc3ccc(C4(N)CC4)cc3)ccn2)c1	inactive
O=C(NC[C@H](O)CN1CCc2ccccc2C1)c1ccnc(NC2CCC2)c1	inactive
COc1ccc(S(=O)(=O)n2cnc3cc(C)c(C)cc32)cc1	inactive
O=C(Nc1cccc2cccnc12)c1ccc(N2C(=O)[C@@H]3C4C=CC(C4)[C@@H]3C2=O)cc1	inactive
COc1ccc(CNCc2cccc3ccccc23)cc1	inactive
CC(=O)OC(C)(C)/C=C/C(=O)[C@](C)(O)[C@H]1C(O)C[C@@]2(C)[C@@H]3CC=C4[C@@H](C=C(O[C@@H]5O[C@H](CO)[C@@H](O)[C@H](O)[C@H]5O)C(=O)C4(C)C)[C@]3(C)C(=O)C[C@]12C (some centres undefined)	inactive
CC(=O)OC1C(=O)C2C3OCC4=C3[C@@](C)(CC[C@@H]4O)CC[C@]2(C)[C@H]1C(C)C (some centres undefined)	inactive
CC(=O)OC1CC2(C)C(CCC(C)C23Cc2c(O)cc(CO)c(C=O)c2O3)C(C)(C)C1O (centres undefined)	inactive
CC12CCC(OC3OC(CO)C(O)C(O)C3OC3OC(CO)C(O)C(O)C3O)CC1CCC1C2CCC2(C)/C(=C3/COC(=O)C3)CCC12O (centres undefined)	inactive

SMILES	Potency
COc1c(C)cc(NC(=O)c2nn(Cc3ccc(F)cc3)c3c2CN(C(=O)c2ccc[nH]2)C[C@]3(C)C(N)=O)cc1C	inactive
CC(=O)C1(C)CCC2C3C=C(C)C4=CC(=O)CCC4(C)C3CCC21C (centres undefined)	inactive
C[C@@H]1CN(CC(=O)N2CC(C)(C)c3ncc(Cc4ccc(F)cc4)cc32)[C@@H](CN2CCOC[C@H]2C)CN1	inactive
C=C(C(=O)O)[C@@H]1CC=C(CCC(C)=O)[C@@H](C)CC1	inactive
COc1cc(/C=C2\CC[C@H]3COC[C@@H](c4cc(F)c(F)c(F)c4)N3C2=O)ccc1-n1cnc(C)c1	inactive
CCC(C)/C=C(C)/C=C/C1=CC2=CC(=O)C3(C)OC(C)(O)C(C(=O)OC)C3C2=CO1 (centres undefined)	inactive
CC1CCCC(O)CCC/C=C/c2cc(OS(=O)(=O)O)cc(O)c2C(=O)O1 (centres undefined)	inactive
C=CCC1=C[C@]2(OC)[C@H](C)[C@@H](c3ccc4c(c3)OCO4)O[C@]2(OC)CC1=O	inactive
CN(C)N(C)C(=O)[C@@]1(Cc2ccccc2)CCCN(C(=O)[C@@H](Cc2c[nH]c3ccccc23)NC(=O)C(C)(C)N)C1	inactive
CC(=O)O[C@@H]1C[C@@]2(C)C(CC[C@]3(C)C2CC=C2C4CC(C)(C)CC[C@]4(C(=O)O)CC[C@]23C)C(C)(C)[C@H]1O (some centres undefined)	inactive
C/C=C\NC(=O)C1NC(=O)C(CC(N)=O)NC(=O)C(NC(=O)C(=O)C(C)CC)Cc2ccc(O)c(c2)-c2cccc3c2NC(=O)C3(O)C1O (centres undefined)	inactive
C=C1CC[C@@H]2[C@](C)(CO)[C@H](O)CC[C@@]2(C)[C@@H]1C/C=C1/C(=O)OCC1OC(=O)/C(=C/CO)C(O)C[C@@H]1C(=C)CC[C@@H]2[C@](C)(CO)[C@H](O)CC[C@]21C (some centres undefined)	inactive
CCC(C)C(=O)O[C@H]1[C@H](O)[C@@]2(COC(C)=O)C(CC1(C)C)C1=CCC3[C@@]4(C)CC[C@H](O[C@@H]5O[C@H](C(=O)O)[C@@H](O)[C@H](O)[C@H]5O)[C@@](C)(CO)C4CC[C@@]3(C)[C@]1(C)C[C@@H]2O (some centres undefined)	inactive
CC(=O)OC1C(OC(=O)c2ccccc2)C2C(=C(C)CCC2(C)C)C23CCC(C)(C2)C(=O)CC13 (centres undefined)	inactive
CC(=O)C1=CCC2C3CC=C4CC(O)CC(O)C4(C)C3C(O)CC12C (centres undefined)	inactive
C=C1CC[C@@H]2[C@](C)(CO)[C@H](O)CC[C@@]2(C)[C@@H]1/C=C/C1=CCOC1=O	inactive
O=C(NC[C@H]1CN(c2ccc(N3CCOCC3=O)cc2)C(=O)O1)c1ccc(Cl)s1	inactive
Cc1nc2cc(C(=O)NCc3ccccn3)nn2c(C)c1Cc1cccc(Cl)c1	inactive
NC(=O)C1=CC2C3C=CC2C(OC3=O)O1 (centres undefined)	inactive
